# Results published in paper PMC7819943, “Rice protein-binding microarrays: a tool to detect cis-acting elements near promoter regions in rice”.
# In all, about 68,000 sequences were measured (“fluorescence intensity (a.u.)”: median about 9,100, highest 2% from about 16,000 on). What follows is part of a selection rich in the highest values, with near analogues and random picks from the rest.
# Biological target: OsWRKY34 (Oryza sativa, UniProt Q0JBA9 1-250)
# Test: protein-binding microarray (RPBM); PBS, 2% BSA, 51.3 ng/ul salmon testes DNA, 50 uM zinc acetate, 200 nM TF, 25 C, 1 h; high values mean tight binding
# Details: protein: recombinant; tags: N-terminal polyhistidine and DsRed monomer fusion (pET32a); label: CyDye5-dUTP incorporated in the synthesized complementary strand; 3' TTTTT single-stranded linker to array surface; dsDNA, one strand shown
# In short: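 In PBS with 2% BSA, salmon testes DNA and 50 µM zinc acetate, 200 nM protein was incubated on a custom Agilent array at 25 °C for 1 h and then washed off. The array had been made double-stranded by primer extension with Cy5-dUTP and blocked with 2% BSA. The proteins were transcription factors fused N-terminally to polyhistidine and DsRed, expressed in E. coli BL21-CodonPlus and purified on Ni–NTA. The binding signal is per-feature fluorescence intensity (arbitrary units) from an Axon 4000B scanner.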
# Sequence of OsWRKY34 (Q0JBA9 entry or part of it): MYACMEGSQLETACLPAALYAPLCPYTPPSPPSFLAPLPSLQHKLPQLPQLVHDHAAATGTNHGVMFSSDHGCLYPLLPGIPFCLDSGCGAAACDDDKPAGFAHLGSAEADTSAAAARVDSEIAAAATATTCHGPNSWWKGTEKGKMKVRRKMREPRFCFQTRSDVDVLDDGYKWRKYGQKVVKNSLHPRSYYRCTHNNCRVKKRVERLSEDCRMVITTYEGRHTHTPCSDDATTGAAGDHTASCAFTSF
row,Sequence,binding signal
1,ATATACTACCTCCATATTTTAATGTATGACGCCGTTGACTCGGAGTCACCTAGTGCAG,8860 fluorescence intensity (a.u.)
2,TTCCTTTTTCTATTTTTGGAATTTATTTTAATTTTTATTTCGGAGTCACCTAGTGCAG,8910 fluorescence intensity (a.u.)
3,TCCATCATCGTCGTCTCTGTGTGTGTCTGTGTGTGTGTGTCGGAGTCACCTAGTGCAG,17900 fluorescence intensity (a.u.)
4,ATATGTCAAGTTTGGTGGATATAGTTGTTTGGCCTTTTACCGGAGTCACCTAGTGCAG,11700 fluorescence intensity (a.u.)
5,TTCTCCTATCTTCAACATTTGCTTTGTTACGTTTTTGACTCGGAGTCACCTAGTGCAG,9560 fluorescence intensity (a.u.)
6,TCTTGGTTACATGGTGGTTGGTGTTTCATTCTCTTGTTTTCGGAGTCACCTAGTGCAG,10000 fluorescence intensity (a.u.)
7,TTATTTTGTGATTACTATCTCTCCGTTCATGTTTCTATCTCGGAGTCACCTAGTGCAG,16400 fluorescence intensity (a.u.)
8,AGCCTTCCGGTGAACTCCGGCGACGGGCGGGTGTGGGGATCGGAGTCACCTAGTGCAG,11000 fluorescence intensity (a.u.)
9,GAGAGCTTTGCGGCGGGCATGCGGGTGGGGATTCACCGCGCGGAGTCACCTAGTGCAG,10600 fluorescence intensity (a.u.)
10,GGCCATAGCGTGTATTGTTGTGTTTGTGTGTAAAATTTTTCGGAGTCACCTAGTGCAG,11300 fluorescence intensity (a.u.)
11,GGCCTATATATAACCATTGCTGTTGCCCTAAGAATGAATGCGGAGTCACCTAGTGCAG,9380 fluorescence intensity (a.u.)
12,GAACAGCTCAGCTCACCGCATCCTTTGACTTTTTAACCAGCGGAGTCACCTAGTGCAG,18100 fluorescence intensity (a.u.)
13,AGGAAATGTCTCATCAAATACTAGATTGGTTTTTTTTTACCGGAGTCACCTAGTGCAG,8960 fluorescence intensity (a.u.)
14,AACAAACCAACCTAGGATACTACTGTCAATTTTCACAACCCGGAGTCACCTAGTGCAG,9280 fluorescence intensity (a.u.)
15,AGTAATTTATGTTTGACTATTTTTTTAAAAATTTTTTATGCGGAGTCACCTAGTGCAG,10800 fluorescence intensity (a.u.)
16,CGTTTGTACTGTGTGGTGGTTGGTGATTGGGTGTTGTGCCCGGAGTCACCTAGTGCAG,13900 fluorescence intensity (a.u.)
17,ACGCTTACAACATGCGCATACACGCACACCCAATCCTATGCGGAGTCACCTAGTGCAG,11000 fluorescence intensity (a.u.)
18,ATATAGGTTACGGATTTGTCATTGGTCGTTGTATTCTTTTCGGAGTCACCTAGTGCAG,10600 fluorescence intensity (a.u.)
19,ACACACTACTACTACTCTTCTCCCTCTCCATCTCTTCCCTCGGAGTCACCTAGTGCAG,8320 fluorescence intensity (a.u.)
20,ACAACTGACTTACCCTTTCTGACTTGCAGATCAATTTGTCCGGAGTCACCTAGTGCAG,9050 fluorescence intensity (a.u.)
21,ACCGTTGACTTTTTAGCACATGTTTGACCGCTCGTCTTATCGGAGTCACCTAGTGCAG,54800 fluorescence intensity (a.u.)
22,GTCTCATGTCACACTCACGTAGCTATATTTTTTATATTATCGGAGTCACCTAGTGCAG,9120 fluorescence intensity (a.u.)
23,GGGCCTATAACTGTAGTTCCATCACGTCTCTCTGTACGTTCGGAGTCACCTAGTGCAG,8820 fluorescence intensity (a.u.)

row,Sequence,binding signal
1,GGCGCCGCCGTCGTCCTGCTGCTTCCGCCGCCGCGTCTTCCGGAGTCACCTAGTGCAG,11000 fluorescence intensity (a.u.)
2,TGGCTCCTTTTAAGTTATTCTTCCCAAACAGACATGATTTCGGAGTCACCTAGTGCAG,8660 fluorescence intensity (a.u.)
3,CTTGGGTTGGGCGGGAACTTGGGGAGGAATTATGGACTATCGGAGTCACCTAGTGCAG,16800 fluorescence intensity (a.u.)
4,TTTGCACACGGGTGACTCGTCTCTTTGTACTCACTCTCTCCGGAGTCACCTAGTGCAG,9840 fluorescence intensity (a.u.)
5,ATATAAGGGATTTTGAGTTTTTGATTGCAACGTTTGACCACGGAGTCACCTAGTGCAG,8550 fluorescence intensity (a.u.)
6,CCGCCGCTACTCTCCATCATTTCAGTTTTCTCTCGAGTCACGGAGTCACCTAGTGCAG,10200 fluorescence intensity (a.u.)
7,TATTCGATTTTGGGTGGTGGTTGTTAAGTTGGCATTTGCACGGAGTCACCTAGTGCAG,18300 fluorescence intensity (a.u.)
8,TTCCCTAAATGTTTGACACCGTTGACTTTTTTTTAAACATCGGAGTCACCTAGTGCAG,33300 fluorescence intensity (a.u.)
9,TGGTGGTGAGGAGGAGGAGGAGGAGGGCGGGGTCGTCGTCCGGAGTCACCTAGTGCAG,16200 fluorescence intensity (a.u.)
10,GTACATGCATTATCCATATCTCTAAATTTAGCAATCACTTCGGAGTCACCTAGTGCAG,9480 fluorescence intensity (a.u.)
11,CGTGGGGTTTTCTTGTTTCGGAGGTAGGGAGAGGTTTCGTCGGAGTCACCTAGTGCAG,11900 fluorescence intensity (a.u.)
12,TTTTTTTCTCCTCATTATTCTTCTTTTCTTTCTCTATATTCGGAGTCACCTAGTGCAG,9180 fluorescence intensity (a.u.)
13,TCCGTATTTTAATGTATGACGCCGTTGACTTTTTATCCAACGGAGTCACCTAGTGCAG,21400 fluorescence intensity (a.u.)
14,ATTGTATTCCTACTTGGACTCTTATTTTCTTTTCTAATTTCGGAGTCACCTAGTGCAG,10300 fluorescence intensity (a.u.)
15,ATCACCAGTTGCCATTCTGTCACCTCAACTTAGAACATACCGGAGTCACCTAGTGCAG,8290 fluorescence intensity (a.u.)
16,CGGTGAGGGGTGGACTGGGAGTGCGTGGGTGGGTGTGATGCGGAGTCACCTAGTGCAG,13400 fluorescence intensity (a.u.)
17,GTTAACTTTTTAGAACATGTTTGACCGTTCGTCTTATTCACGGAGTCACCTAGTGCAG,8930 fluorescence intensity (a.u.)
18,TGTGATAGGCTTCAATGTTTAATCTCACCATCGATTGTTACGGAGTCACCTAGTGCAG,9500 fluorescence intensity (a.u.)
19,TGCGTTTCCCGTCAGCCCTGTCACGCCGCCGCCGGTCGCCCGGAGTCACCTAGTGCAG,12000 fluorescence intensity (a.u.)
20,GGTTGGTTTCTTTGTTTTTCTCTTATATTTACACTATATTCGGAGTCACCTAGTGCAG,23800 fluorescence intensity (a.u.)
21,TAGTGGTGGTCTTGATTCCTGACATAGCAGACGCATCTGACGGAGTCACCTAGTGCAG,10500 fluorescence intensity (a.u.)
22,CTTTTGTGCTCATCTGAACTTCTGAAGTATCATAAAGAAGCGGAGTCACCTAGTGCAG,31400 fluorescence intensity (a.u.)
